Test results: PubChem BioAssay AID1159580 (chemical genetic matrix, 2015)
Screen size: about 5,500 compounds; about 2,000 (36%) were called active. Another 18% or so got no clear call; they are omitted. Rule as the data show it: active = normalized growth mostly below about 0.91 (no sharp cut-off); inconclusive = no clear call, values can overlap the other calls; inactive = mostly above about 0.92. The list shows a part of the results.

Assay: chemical genetic growth profiling, strain panel (AID 1159580);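 also: tested at 20 µM; growth read once vehicle control cultures reached saturation at 30 °C; 1 = growth at the plate median or of vehicle wells; lower values mean less growth of the strain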
Conditions: S. cerevisiae deletion strains, growth OD

Measured: normalized growth

O=C(Oc1cccc2cccnc12)c1ccccc1
active: locus YAL030W, strain snc1, active compounds read low 0.928 | locus YDR137W, strain rgp1, active compounds read low 0.688 | locus YDR392W, strain spt3, active compounds read low 0.601 | locus YHR013C, strain ard1, active compounds read low 0.623 | locus YLL026W, active compounds read low 0.925 | locus YLR262C, strain YPT6 (second series), active compounds read low 0.776 | locus YLR320W, strain mms22, active compounds read low 0.875 | locus YMR058W, strain fet3, active compounds read low 0.897 | locus YNL071W, strain lat1, active compounds read low 0.875 | locus YOR070C, strain gyp1, active compounds read low 0.0944 | locus YOR270C, strain vph1, active compounds read low 0.414 | locus YPL078C, strain atp4, active compounds read low 0.878 | locus YPL106C, strain sse1, active compounds read low 0.732
inactive: locus YAL021C, strain ccr4, active compounds read low 0.962 | locus YAL026C, strain drs2, active compounds read low 0.921 | locus YBL061C, strain skt5, active compounds read low 0.951 | locus YBR009C, strain hhf1, active compounds read low 0.956 | locus YBR023C, strain chs3, active compounds read low 0.956 | locus YBR171W, strain sec66, active compounds read low 0.917 | locus YBR231C, strain swc5, active compounds read low 0.995 | locus YBR279W, strain paf1, active compounds read low 0.957 | locus YCL011C, strain gbp2, active compounds read low 0.959 | locus YCL016C, strain dcc1, active compounds read low 0.952 | locus YCL061C, strain MRC1, active compounds read low 0.967 | locus YCL069W, strain vba3, active compounds read low 0.948 | locus YCR088W, strain abp1, active compounds read low 0.936 | locus YDL005C, strain med2, active compounds read low 0.962 | locus YDL040C, strain nat1, active compounds read low 0.951 | locus YDR001C, strain nth1, active compounds read low 0.936 | locus YDR069C, strain doa4, active compounds read low 0.953 | locus YDR159W, strain sac3, active compounds read low 0.971 | locus YDR195W, strain ref2 1.12 | locus YDR297W, strain sur2, active compounds read low 0.937 | locus YDR334W, strain swr1, active compounds read low 0.921 | locus YDR335W, strain msn5, active compounds read low 0.938 | locus YEL003W, strain gim4, active compounds read low 0.94 | locus YEL037C, strain rad23, active compounds read low 0.961 | locus YEL061C, strain CIN8 (second series), active compounds read low 0.943 | locus YER015W, strain faa2, active compounds read low 0.965 | locus YER016W, strain bim1, active compounds read low 0.96 | locus YER111C, strain swi4, active compounds read low 0.955 | locus YER155C, strain BEM2 (second series), active compounds read low 0.89 | locus YFR010W, strain ubp6, active compounds read low 0.951 | locus YGL167C, strain pmr1, active compounds read low 0.927 | locus YGL173C, strain kem1, active compounds read low 0.908 | locus YGL227W, strain vid30, active compounds read low 0.939 | locus YGL240W, strain doc1, active compounds read low 0.93 | locus YGL253W, strain hxk2, active compounds read low 0.969 | locus YHR027C, strain rpn1, active compounds read low 0.929 | locus YHR030C, strain SLT2, active compounds read low 0.955 | locus YHR079C, strain IRE1, active compounds read low 0.955 | locus YHR142W, strain chs7, active compounds read low 0.897 | locus YJL092W, strain hpr5, active compounds read low 0.972 | locus YJL095W, strain BCK1 (second series), active compounds read low 0.955 | locus YJL095W, strain BCK1, active compounds read low 0.916 | locus YJL115W, strain asf1, active compounds read low 0.951 | locus YJL129C, strain trk1, active compounds read low 0.97 | locus YJL154C, strain vps35, active compounds read low 0.939 | locus YJL164C, strain tpk1, active compounds read low 0.957 | locus YJL166W, strain qcr8, active compounds read low 0.955 | locus YJL187C, strain SWE1, active compounds read low 0.951 | locus YJR066W, strain TOR1, active compounds read low 0.92 | locus YKL160W, strain elf1, active compounds read low 0.935 | locus YKR026C, strain gcn3, active compounds read low 0.951 | locus YKR091W, strain srl3, active compounds read low 0.951 | locus YLL001W, strain dnm1, active compounds read low 0.979 | locus YLL041C, strain sdh2, active compounds read low 0.967 | locus YLR027C, strain aat2, active compounds read low 0.95 | locus YLR113W, strain HOG1, active compounds read low 0.915 | locus YLR221C, strain rsa3, active compounds read low 0.958 | locus YLR258W, strain gsy2, active compounds read low 0.955 | locus YLR342W, strain FKS1, active compounds read low 0.962 | locus YLR357W, strain rsc2, active compounds read low 0.992 | locus YLR370C, strain arc18, active compounds read low 0.918 | locus YLR384C, strain iki3, active compounds read low 0.952 | locus YML120C, strain ndi1, active compounds read low 0.934 | locus YMR125W, strain sto1, active compounds read low 0.961 | locus YMR129W, active compounds read low 0.954 | locus YMR205C, strain PFK2, active compounds read low 0.973 | locus YMR231W, strain pep5, active compounds read low 0.969 | locus YNL183C, strain NPR1, active compounds read low 0.908 | locus YNL209W, strain ssb2, active compounds read low 0.946 | locus YNL248C, strain rpa49, active compounds read low 0.944 | locus YNL322C, strain KRE1 (second series), active compounds read low 0.963 | locus YNR049C, strain mso1, active compounds read low 0.944 | locus YOR001W, strain rrp6, active compounds read low 0.95 | locus YOR080W, strain dia2, active compounds read low 0.973 | locus YOR083W, strain WHI5, active compounds read low 0.945 | locus YOR106W, strain vam3, active compounds read low 0.905 | locus YOR231W, strain MKK1, active compounds read low 0.946 | locus YOR265W, strain rbl2, active compounds read low 0.955 | locus YOR290C, strain snf2, active compounds read low 0.945 | locus YPL051W, strain arl3, active compounds read low 0.932 | locus YPL240C, strain hsp82, active compounds read low 0.965 | locus YPL256C, strain CLN2, active compounds read low 0.961
